Among the data in PubChem BioAssay AID2075 (NMMLSC, 2009) are outcome values, retold here.

The experiment addresses Apoptosis regulator Bcl-2 (Homo sapiens) (UniProt P10415). In words: inhibitors of Bim-Bcl-2 binding, confirmation, biochemical, dose response, multiplexed HTS hits (AID 2075).

The source made the active and inactive calls. No rule for the calls is given here.

Apoptosis regulator Bcl-2 (Homo sapiens), sequence (P10415 whole entry, looked up): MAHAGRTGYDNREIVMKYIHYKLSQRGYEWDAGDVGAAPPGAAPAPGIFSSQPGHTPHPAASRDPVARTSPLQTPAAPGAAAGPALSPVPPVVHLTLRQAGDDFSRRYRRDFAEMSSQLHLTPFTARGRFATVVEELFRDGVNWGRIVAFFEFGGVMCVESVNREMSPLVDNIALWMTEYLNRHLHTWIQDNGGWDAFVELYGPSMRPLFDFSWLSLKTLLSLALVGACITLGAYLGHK

With `O=C1NC(=O)C(=Cc2ccc(-c3cc(Cl)ccc3[N+](=O)[O-])o2)C(=O)N1`, the compound was classed as inactive.
